Screening data from PubChem.
In the library only some 19% were active in any assay of this set; here they are far more common.
Pf growth 48h = Primary qHTS for delayed death inhibitors of the malarial parasite plastid, 48 hour incubation. P. falciparum luciferase growth in erythrocytes, 48 h. Potency, µM (top dose mostly 28.7 µM), actives largely listed as inhibitors. 310,000 tested, 5.9% active. AID 504832, 2011
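Read-out is firefly luciferase luminescence from an integrated reporter in P. falciparum, so falling signal marks reduced parasite growth. Infected erythrocytes were at 2% hematocrit and 0.1% parasitemia (final) in Albumax-supplemented RPMI 1640.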
Lassa entry inh = qHTS for Inhibitors of binding or entry into cells for Lassa Virus | Lassa virus pseudotype entry inhibition, cell reporter | Potency, µM (doses to about 37.9 µM), actives largely listed as inhibitors | 300,000 tested, 1.2% active; calls by dose curve; tested in HEK293 cells; further: nearly all actives have a fitted effect of over 50% in size
CHX counter = Cycloheximide Counterscreen for Small Molecule Inhibitors of Shiga Toxin; 300,000 tested, 12% active; cell reporter, cycloheximide protein synthesis inhibition counterscreen; max response, %; in the data active means max response mostly above about 13%, no sharp cut-off; inactive means mostly below about 14%; further: read at 38.3 µM for the half of the compounds with a filed dose
MARV entry inh = qHTS for inhibitors of binding or entry into cells for Marburg Virus; 300,000 tested, 1.8% active; AID 540276, 2011; Potency, µM (titrated, usually from 37.8 µM), hits mostly inhibitors; Marburg virus pseudotyped entry inhibition, cell reporter; calls by dose curve; tested in HEK293 cells
Shiga toxin inh = A qHTS for Small Molecule Inhibitors of Shiga Toxin; 290,000 tested, 9.2% active; AID 2315, 2010; Vero cells, Shiga toxin protein synthesis inhibition reporter; inhibition, % at 38.7 µM; in the data active means inhibition mostly above about 28%, no sharp cut-off; inactive means mostly below about 43%
Pf growth 96h = Primary qHTS for delayed death inhibitors of the malarial parasite plastid, 96 hour incubation. P. falciparum luciferase reporter growth, 96 h. Potency, µM (series often up to 28.7 µM), most hits filed as inhibitors. 320,000 tested, 6.9% active. AID 504834, 2011
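Two parasite generations (96 h, 37 C, 5% CO2) of compound exposure in infected erythrocytes (0.05% parasitemia, 2% hematocrit). Luciferase-reporter P. falciparum; decreased luminescence indicates inhibited growth, aimed at apicoplast-acting delayed death.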
Hits are given with their value; n = inactive; u = inconclusive; x = no result given; [ ] = dose if it differs, or a comment. Unless noted, the call rests on the fitted dose curve; in most records, active means well fitted inhibition curve with a large enough effect; inconclusive means small, poorly fitted or top-dose-only effect, or another doubt; inactive means no such curve, though single readings can be large or run the other way.

SMILES	Pf growth 48h	Lassa entry inh	CHX counter	MARV entry inh	Shiga toxin inh	Pf growth 96h
COc1cc(-c2nnc(COC(=O)CSCC(=O)Nc3cc(C)on3)o2)cc(OC)c1OC	u	n	x	u	x	n
COc1ccc(Br)cc1S(=O)(=O)Nc1cc(-c2cn3ccccc3n2)ccc1C	x	n	x	n	x	x
COc1cccc(C(=O)OCCN2CCOCC2)c1	n	x	n	x	21	n
CCC(C)(C)NC(=O)C(c1ccc(OC)cc1)N(Cc1cccs1)C(=O)CCC(=O)Nc1cc(C)on1 (stereo not drawn)	10µM	u	n	u	n	n
c1ccc2c(c1)nnn2Cc1nnc2sc(-c3ccncc3)nn12	n	n	n	n	n	n
Cc1[nH]n(-c2ncc(-c3ccccc3)s2)c(=O)c1C(c1ccc(Cl)cc1)C(C#N)C#N (stereo not drawn)	n	n	11.3	n	n	u
O=C1/C(=C/c2ccc(O)cc2)SC(=S)N1Cc1cccnc1	n	n	n	u	n	n
Cc1ccccc1-n1c(CSC(=N)N)nc2ccccc2c1=O	n	n	n	u	n	n[5.75 µM]
CCCCCCC(=O)N1C/C=C\C(c2ccc(OC)cc2)N(Cc2ccc(F)cc2)C(=O)[C@H]1Cc1ccccc1 (stereo partly drawn)	9.3µM	x	n	x	n	7.4µM
CCc1ccc(S(=O)(=O)c2nnn3c2nc(N2CCC(C)CC2)c2cc(Cl)ccc23)cc1	x	x	x	n	x	x
COc1ccc(-c2cn3cc(C)ccc3n2)cc1F	n	u	16	u	n	u
NS(=O)(=O)c1ccc(NS(=O)(=O)c2ccc(NC(=S)Nc3ccccc3)cc2)cc1	n	n	n	n	n	n
CC1(C)OC(=O)C(=CNCC(=O)NCC(=O)O)C(=O)O1	n	n	n	n	n	x
CC(=O)Oc1c(I)cc(I)cc1C(=O)Nc1ccc(Cl)cc1	n	13µM	24	u	n	u
O=C(NCc1ccccn1)c1ccc(Cl)s1	x	n	23.5	u	n	n
Cc1cc(C(=O)COc2ccc(-c3nnco3)cc2)c(C)n1Cc1ccccc1	u	u	17	u	n	u
CCOc1ccc(N(CCCCO)C(=S)NC(=O)c2ccc(C)c(Br)c2)cc1	n	u	n	n	n	n
Cc1ccnc(Nc2nc(-c3ccccc3)cs2)c1	n	x	55	x	89	n
c1ccc(CCNc2ncnc3sccc23)nc1	n	u	35.1	u	73.0	n
O=C(OCCN1CCCCC1)c1ccccc1Br	n[0.00184 µM]	x	35.4	x	n	n
CCOc1cc(N2CCOCC2)c(OCC)cc1NC(=O)c1ccccc1C	u	x	n	n	n	n
CCC(C)(C)NC(=O)C(c1ccccc1Cl)N(C(=O)CCC(=O)Nc1cc(C)on1)c1ccc(NC(C)=O)cc1 (stereo not drawn)	n	n	n	n	n	n
CCc1c(-c2ccccc2)nc2sc3c(c2c1N)CCCC3	n	u	19.3	u	n	u
O=C(OCCN1CCCCC1)c1cccc(F)c1	n	n	n	n	n	5.86µM
CCOC(=O)/C=C/C(=O)Nc1ccc(-c2nnc3n2CCCCC3)cc1	u	x	n	x	n	0.329µM
SMILES	Pf growth 48h	Lassa entry inh	CHX counter	MARV entry inh	Shiga toxin inh	Pf growth 96h
CCOc1ccc(NC2=NC(C)(C)N=C(N)N2)cc1	u	n	n	n	n	u
COCCN(C(=O)Nc1ccccc1)c1ccccc1	n	u	n	n	n	x
CCN1C(=O)/C(=C\c2ccc3c(c2)OCO3)C(C(=O)OC)=C1C	n	n	n	n	n	1.9µM
c1ccc(-c2nnc(OCc3cccnc3)c3ccccc23)cc1	n	n	n	u	n	n
NS(=O)(=O)c1ccc(NC(=O)CN2CCCc3ccccc32)cc1	n	n	n	u	n	n
CN1CCN(/C=N/c2sc3c(c2C#N)CCCCC3)CC1	n	u	46	u	89	n
CCc1cccc(C)c1NC(=O)C(C)Sc1nc2c(c(=O)[nH]1)CCCC2 (stereo not drawn)	x	n	x	n	x	x
